Records with an inconclusive call do not appear. Where a call stands in place of a potency, no number is given. Calls of active or inactive are those of the source. Calls follow the shape of the dose curve; as a rule, active = well fitted inhibition curve with a large enough effect; inconclusive = small, poorly fitted or top-dose-only effect; inactive = flat fitted curve, though single readings scatter.
What was measured:
[1] = target: Voltage-gated inwardly rectifying potassium channel KCNH2 (Homo sapiens) (UniProt Q12809); assay: qHTS Assay for Small Molecule Inhibitors of the Human hERG Channel Activity (AID 588834); conditions: U2OS BacMam hERG, FluxOR thallium flux fluorescence; series mostly up to 46.1 µM;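 also: lower thallium flux fluorescence means stronger hERG block; nearly all actives have a fitted effect of over 50% in size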
Method in brief: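 U2OS cells transduced with hERG via BacMam (MOI ~100), plated 2000/well, loaded with FluxOR thallium dye, compound ~10 min, then stimulation buffer; fluorescence decrease read kinetically; AC50 from Hill fits.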

[2] = target: Luciferin 4-monooxygenase (Photinus pyralis) (UniProt P08659); assay: Biochemical firefly luciferase enzyme assay for NPC (AID 624030); also: nearly all actives have a fitted effect of over 70% in size; conditions: purified P. pyralis luciferase, luminescence, 5 min; series mostly up to 58.6 µM
Method in brief: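 Purified P. pyralis luciferase at 10 nM in 50 mM Tris Acetate (final), luminescence read within 5 minutes of enzyme addition to compounds. Activity normalised to PTC124 versus DMSO; concentration-response curves classed by r2, magnitude and activity.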
Potency is read from the fitted curve at half-maximal effect.

Sequence of Voltage-gated inwardly rectifying potassium channel KCNH2 (Homo sapiens) (Q12809 whole entry, looked up): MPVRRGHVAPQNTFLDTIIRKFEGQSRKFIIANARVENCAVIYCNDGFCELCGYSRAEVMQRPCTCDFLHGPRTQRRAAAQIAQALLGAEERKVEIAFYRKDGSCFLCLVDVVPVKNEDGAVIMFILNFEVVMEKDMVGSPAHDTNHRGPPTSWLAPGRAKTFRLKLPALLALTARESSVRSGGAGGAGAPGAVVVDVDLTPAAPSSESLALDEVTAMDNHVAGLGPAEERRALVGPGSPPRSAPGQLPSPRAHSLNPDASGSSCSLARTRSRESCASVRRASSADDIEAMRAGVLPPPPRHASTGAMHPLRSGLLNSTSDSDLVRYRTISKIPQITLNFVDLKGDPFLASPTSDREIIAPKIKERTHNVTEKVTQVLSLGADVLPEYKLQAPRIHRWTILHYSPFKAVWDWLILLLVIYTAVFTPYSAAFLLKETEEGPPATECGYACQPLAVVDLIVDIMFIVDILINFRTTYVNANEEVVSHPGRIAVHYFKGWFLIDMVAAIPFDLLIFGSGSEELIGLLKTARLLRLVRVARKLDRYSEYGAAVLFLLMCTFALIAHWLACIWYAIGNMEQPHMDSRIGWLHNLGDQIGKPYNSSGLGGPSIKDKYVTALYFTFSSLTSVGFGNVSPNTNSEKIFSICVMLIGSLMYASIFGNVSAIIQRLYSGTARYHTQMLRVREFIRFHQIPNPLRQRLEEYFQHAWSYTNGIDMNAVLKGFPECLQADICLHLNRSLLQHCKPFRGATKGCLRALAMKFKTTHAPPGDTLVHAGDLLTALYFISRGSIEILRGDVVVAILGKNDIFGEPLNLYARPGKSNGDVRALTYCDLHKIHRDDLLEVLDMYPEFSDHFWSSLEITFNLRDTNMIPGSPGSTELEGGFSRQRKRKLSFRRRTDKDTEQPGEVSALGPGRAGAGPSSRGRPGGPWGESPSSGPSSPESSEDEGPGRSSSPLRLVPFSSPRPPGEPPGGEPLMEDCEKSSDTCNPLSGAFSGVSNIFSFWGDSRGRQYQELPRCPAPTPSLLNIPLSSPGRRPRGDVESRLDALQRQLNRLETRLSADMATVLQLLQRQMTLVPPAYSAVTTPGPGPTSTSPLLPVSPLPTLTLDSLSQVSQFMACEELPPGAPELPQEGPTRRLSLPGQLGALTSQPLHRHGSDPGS
Sequence of Luciferin 4-monooxygenase (Photinus pyralis) (P08659 whole entry, looked up): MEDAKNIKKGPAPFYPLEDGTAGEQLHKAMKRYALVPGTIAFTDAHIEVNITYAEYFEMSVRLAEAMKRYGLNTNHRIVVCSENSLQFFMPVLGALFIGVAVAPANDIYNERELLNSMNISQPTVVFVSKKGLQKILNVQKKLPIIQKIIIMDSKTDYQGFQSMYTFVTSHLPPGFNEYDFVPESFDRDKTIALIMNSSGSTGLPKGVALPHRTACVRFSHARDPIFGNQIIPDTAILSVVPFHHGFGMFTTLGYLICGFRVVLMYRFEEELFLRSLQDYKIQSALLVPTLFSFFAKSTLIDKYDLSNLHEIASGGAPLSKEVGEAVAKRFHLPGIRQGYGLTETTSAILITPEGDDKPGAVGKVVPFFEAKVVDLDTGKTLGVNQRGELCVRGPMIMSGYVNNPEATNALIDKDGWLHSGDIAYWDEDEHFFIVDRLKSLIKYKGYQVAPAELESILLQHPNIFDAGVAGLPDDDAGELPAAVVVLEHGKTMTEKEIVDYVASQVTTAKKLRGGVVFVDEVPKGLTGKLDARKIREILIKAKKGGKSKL

Compound | Potency [1] | Potency [2]
CO[C@]12C[C@@H](COC(=O)c3cncc(Br)c3)CN(C)[C@@H]1Cc1cn(C)c3cccc2c13 | 0.398 µM (active) | inactive
O=C(O)P(=O)(O)O | inactive | inactive
COc1cc(C(=O)N2CCCCCCC2)cc(OC)c1OC | inactive | inactive
CNCCCCOc1ccccc1Cc1ccccc1 | 6.31 µM (active) | inactive
CC(C)Nc1cccnc1N1CCN(C(=O)c2cc3cc(NS(C)(=O)=O)ccc3[nH]2)CC1 | 8.91 µM (active) | inactive
NC(=S)N/N=C/c1cccnc1 | inactive | inactive
O=C1C(O)=C(O)C(=O)C(O)=C1O | inactive | inactive
CC(=O)NC(=O)c1ccccc1O | inactive | inactive
COc1cc(C(=O)NCc2ccc(OCCN(C)C)cc2)cc(OC)c1OC | inactive | inactive
COc1cc(N)c(Cl)cc1C(=O)NC1CCN(Cc2ccccc2)CC1 | 5.01 µM (active) | inactive
CC(C)NCC(O)c1ccc2ccccc2c1 (stereo unspecified) | inactive | inactive
COc1cc(O)c(C(=O)c2ccccc2)cc1S(=O)(=O)O | inactive | inactive
CC(=O)Nc1ccc(OCC(O)CNC(C)C)cc1 (stereo unspecified) | inactive | inactive
CCOC(=O)c1ccc(N)cc1 | inactive | inactive
Cc1ccccc1OCC(O)CO (stereo unspecified) | inactive | inactive
CCCCCCCCCCCCCC[N+](C)(C)Cc1ccccc1 | 7.94 µM (active) | inactive
O=C(O)Cc1csc(-c2ccc(Cl)cc2)n1 | inactive | inactive
c1ccc(-c2nc[nH]c2-c2ccccc2)cc1 | inactive | inactive
C#C[C@]1(OC(C)=O)CC[C@H]2[C@@H]3CCC4=C/C(=N/O)CC[C@@H]4[C@H]3CC[C@@]21CC | inactive | inactive
NS(=O)(=O)Cc1noc2ccccc12 | inactive | inactive
CCCCCCCCNC(C)C(O)c1ccc(SC(C)C)cc1 (stereo unspecified) | 0.631 µM (active) | inactive
Nc1ccc(C(=O)NCC(=O)O)cc1 | inactive | inactive
COc1ccc(/C=N/NC(=O)c2ccncc2)cc1OC | inactive | inactive
CN(C)CCOC(c1ccc(Cl)cc1)c1ccccn1 (stereo unspecified) | 14.1 µM (active) | inactive

Compound | Potency [1] | Potency [2]
CCC(C(=O)OCCOCCN(CC)CC)c1ccccc1 (stereo unspecified) | inactive | inactive
Cc1c[nH]c2ccccc12 | inactive | inactive
CCCCNc1ccc(C(=O)OCCOCCOCCOCCOCCOCCOCCOCCOCCOC)cc1 | inactive | inactive
CCOCCn1c(N2CCCN(C)CC2)nc2ccccc21 | 1 µM (active) | inactive
O=C(Nc1ncc([N+](=O)[O-])s1)c1cccs1 | inactive | 3.61 µM (active)
Cc1nc(-c2ccc(Cl)cc2)oc1COC(C)(C)C(=O)O | inactive | inactive
COc1ccccc1N1CCN(CCCCNC(=O)c2ccc(-c3ccc(C(C)=O)cc3)cc2)CC1 | 1.26 µM (active) | inactive
Cc1ncc(CO)c(C=O)c1O | inactive | inactive
CC[C@H](c1ccc(O)cc1)[C@@H](CC)c1ccc(O)cc1 | inactive | inactive
CC1CCc2c(N3CCC(O)CC3)c(F)cc3c(=O)c(C(=O)O)cn1c23 (stereo unspecified) | inactive | inactive
COP(=O)(OC)OC(c1ccc(Cl)cc1)P(=O)(OC)OC (stereo unspecified) | inactive | inactive
O=C(CN1CCN(Cc2ccc3c(c2)OCO3)CC1)N1c2ccccc2Sc2ccccc21 | 2.51 µM (active) | inactive
C/C=C/C=N/NC(=O)c1ccncc1 | inactive | inactive
O=C(Nc1ccc([N+](=O)[O-])cc1)Nc1ccc([N+](=O)[O-])cc1 | 14.1 µM (active) | inactive
Cc1cccc(C)c1NC(=O)CN1CCCC1 | inactive | inactive
Cc1ccc(-c2ncc(Cl)cc2-c2ccc(S(C)(=O)=O)cc2)cn1 | inactive | inactive
CCc1nn(CCCN2CCN(c3cccc(Cl)c3)CC2)c(=O)n1CCOc1ccccc1 | 1 µM (active) | inactive
CN1CCC(OC(c2ccccc2)c2ccccc2)CC1 | 4.47 µM (active) | inactive
N=C(N)N1CCc2ccccc2C1 | inactive | inactive
CC(=O)Nc1ccc(CC(=O)O)cc1 | inactive | inactive
O=C1C(CCS(=O)c2ccccc2)C(=O)N(c2ccccc2)N1c1ccccc1 (stereo unspecified) | inactive | inactive
OC1C(O)C(O)C(O)C(O)C1O (stereo unspecified) | inactive | inactive
O=C(Nc1cccc(C2=NCCN2)c1)Nc1cccc(C2=NCCN2)c1 | inactive | inactive
COc1cc(C)nc(-n2nc(C)cc2OC)n1 | inactive | inactive

Source: PubChem BioAssay (NCATS)
